We go through 19 compounds from PubChem BioAssay (NCATS).

Inconclusive results are not listed. Entries that show only a call come without a potency. Active and inactive are the calls of the source. Calls come from the whole dose curve; as a rule, active = well fitted cell-killing curve with a large enough effect; inconclusive = small, poorly fitted or top-dose-only effect; inactive = flat fitted curve, though single readings scatter. Numbered stars: 1 amine (or outer) side, 2 acyl side, 3 side chain; on linkers, the order of the positions; unused ones are H or OH. Bridge positions count the residues as written; N and C are the ends. Square brackets hold non-standard residues; d marks the D form. Peptide text beside a SMILES is read from it. I, II: the chains in the order shown. Actinocin(9to1) = Cc1c2oc3c(C)ccc(C(=O)[*:1])c3nc-2c(C(=O)[*:2])c(N)c1=O; NMeV = CN[C@H](C(=O)O)C(C)C; Sar = CNCC(=O)O
Potency is the fitted concentration of half-maximal effect.

The nature of the assay: Cell Viability - LYMP2-024 (AID 988). Note: nearly all actives have a fitted effect of over 60% in size. The conditions noted are these: LYMP2-024 lymphoblastoid cell viability; series mostly up to 92.2 µM. An excerpt:
NIH Chemical Genomics Center [NCGC]
NIH Molecular Libraries Screening Centers Network [MLSCN]
National Institutes of Environmental Health Sciences [NIEHS]
National Toxicology Program [NTP]
We have developed a 1536-well cell-based assay for quantitative high throughput screening (qHTS) against a number of cell lines to determine in vitro cytotoxicity of small molecules. This particular assay uses a human lymphoblastoid cell line (LYMP2-024) purchased from Coriell Institute for Medical Research.
NCGC Assay Protocol Summary:
The CellTiter-Glo luminescent cell viability assay (Promega) is a homogeneous method to measure the number of viable cells in culture. The end point readout of this assay is based on quantitation of intracellular ATP, an indicator of metabolic activity, using the luciferase reaction. Luciferase catalyzes the oxidation of beetle Luciferin to oxyluciferin and light in the presence of ATP. The luminescent signal is proportional to amount of ATP present.
Using the CellTiter-Glo luminescent cell viability assay, the amount of cellular ATP was measured in the lymphoblastoid cell line with complete culture medium following compound treatment for 24 hours. The assay was performed in opaque white Kalypsys 1536-well plates. In the screen, tetraoctylammonium bromide was used as positive control. Library compounds were measured for their ability to cause acute toxicity in the cell line, as reflected by a decrease in intracellular ATP levels, in a concentration-dependent manner. […] AC50 values were determined from concentration-response data modeled with the standard Hill equation.
qHTS protocol for CellTiter Glo lymphoblastoid cellular assay
[Step] [Parameter] [Value] [Description]
1. Reagent; 5 uL; 2500 lymphoblastoid cells/well
2. Time; 5 hr; 37 C incubation
4. Controls; 23 nL; Tetraoctylammonium bromide 6.4pM to 92 uM
5. Time; 24 hr; 37 C incubation
6. Reagent; 5 uL; CellTiter Glo reagent
7. Time; 30 min; Room Temperature
8. Detection; Luminescence; Viewlux plate reader
Keywords: cell viability, cytotoxicity, lymphoblastoid cell line, luminescence, NTPHTS, NTPHTS_NCGC, NIEHS, DSSTox, MLSMR, MLSCN, NIH Roadmap, qHTS, NCGC
As to `C=CCc1ccc(O)c(OC)c1`, the Potency result is “inactive”.

On to `CC(C)(C)CC(C)(C)c1ccc(OCCOCC[N+](C)(C)Cc2ccccc2)cc1`, for which the Potency is 31.6 µM (active).

For the compound `CC(O)C(=O)O` (centres undefined), the Potency entry was “inactive”.

Take `C[C@]12CC[C@@H]3c4ccc(O)cc4CC[C@H]3[C@@H]1CC[C@@H]2O`: the Potency result was “inactive”.

As for `COc1cccc2c1C(=O)c1c(O)c3c(c(O)c1C2=O)C[C@@](O)(C(C)=O)C[C@@H]3O[C@H]1C[C@H](N)[C@H](O)[C@H](C)O1`, the Potency is 0.126 µM (active).

On to `CN(C)/N=N/c1nc[nH]c1C(N)=O`, for which the Potency result was “inactive”.

On to `CC/C(=C(/CC)c1ccc(O)cc1)c1ccc(O)cc1`, for which the Potency result was “inactive”.

`O=c1ccc2ccccc2o1`: the Potency entry is “inactive”.

Take `CCCCCCc1ccc(O)cc1O`: the Potency entry is “inactive”.

For `CC(=O)Oc1ccc(C(c2ccc(OC(C)=O)cc2)c2ccccn2)cc1`, the Potency entry was “inactive”.

Take `O=C(O)CCCCC(=O)O`: the Potency entry was “inactive”.

On to `Oc1ccc(O)cc1`, for which the Potency was 50.1 µM (active).

On to `NC(=NCCCCCCN=C(N)/N=C(\N)Nc1ccc(Cl)cc1)/N=C(\N)Nc1ccc(Cl)cc1`, for which the Potency was 39.8 µM (active).

With `O=C1OC(c2ccc(O)cc2)(c2ccc(O)cc2)c2ccccc21`, the Potency result is “inactive”.

On to `COc1cccc2c1C(=O)c1c(O)c3c(c(O)c1C2=O)C[C@@](O)(C(=O)CO)C[C@@H]3O[C@H]1C[C@H](N)[C@H](O)[C@H](C)O1`, for which the Potency was 0.199 µM (active).

Regarding `Cc1c2oc3c(C)ccc(C(=O)N[C@@H]4C(=O)N[C@H](C(C)C)C(=O)N5CCC[C@H]5C(=O)N(C)CC(=O)N(C)[C@@H](C(C)C)C(=O)O[C@@H]4C)c3nc-2c(C(=O)N[C@@H]2C(=O)N[C@H](C(C)C)C(=O)N3CCC[C@H]3C(=O)N(C)CC(=O)N(C)[C@@H](C(C)C)C(=O)O[C@@H]2C)c(N)c1=O` (I: T[dV]P[Sar][NMeV] / II: T[dV]P[Sar][NMeV]; ester I:1-I:C, II:1-II:C; linker I:N-II:N via Actinocin(9to1)), the Potency is 0.004 µM (active).

Take `COC1=CC(=O)C[C@@H](C)[C@]12Oc1c(Cl)c(OC)cc(OC)c1C2=O`: the Potency entry was “inactive”.

In the case of `C=C(CC)C(=O)c1ccc(OCC(=O)O)c(Cl)c1Cl`, the Potency was 39.8 µM (active).

With `Nc1ccc(C(=O)O)cc1`, the Potency entry is “inactive”.
